# Targets with a hit are over-represented here; the source holds about 7,900 in all. About 0.6% of all pairs of compound and target were hits. A number with no mark means an inactive call.
# Assays:
# Experiment in all cases: log2 fold change, soluble protein after heating vs DMSO (PISA); higher = thermal stabilisation; K562 cells, 10 uM, 30 min; active = over 0.2 and 3.5 SD of the protein, either way, in both replicates (recomputed)
# [1] = compound: CC[C@@H]1C(=O)N(C)c2cnc(Nc3ccc(C(=O)NC4CCN(C)CC4)cc3OC)nc2N1C1CCCC1
# Method in brief: (§1)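 Soluble protein was quantified by TMTpro 16plex LC-MS/MS after channel sums were equalised. It was obtained as the supernatant after 21,000xg for 90 min from pooled aliquots of K562 cells (2×10^6 cells/mL, 10 μM compound, 30 min) heated for 3 min across 48°C-58°C and extracted in PBS with 0.5% NP-40 at 4°C. Thermal stability values are relative to control samples and come from duplicates. They are given as log2 fold changes.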
# volasertib = compound: CC[C@@H]1C(=O)N(C)c2cnc(Nc3ccc(C(=O)N[C@H]4CC[C@H](N5CCN(CC6CC6)CC5)CC4)cc3OC)nc2N1C(C)C [volasertib]
# Method in brief: as §1
# [2] = compound: CC[C@H](C)N1C=C(C2=C(C=C(C=C21)C3=CN=C(C=C3)N4CCNCC4)C(=O)NCC5=C(C=C(NC5=O)C)C)C
# Method in brief: as §1
# epoxomicin = compound: CC[C@H](C)[C@@H](C(=O)N[C@@H]([C@@H](C)O)C(=O)N[C@@H](CC(C)C)C(=O)[C@]1(CO1)C)NC(=O)[C@H]([C@@H](C)CC)N(C)C(=O)C [epoxomicin]
# Method in brief: as §1
# [3] = compound: CCn1c(C(=O)N(C2CC2)C2CC2)cc2c3c(ncn3C)c(Nc3cc(C)n(C)n3)nc21
# Method in brief: as §1
# [4] = compound: CCn1cc(-c2ccnc3[nH]c(-c4cccc(CN(C)C)c4)cc23)c(-c2ccc(NC(=O)N(C)C)cc2)n1
# Method in brief: as §1
# [5] = compound: CN(C)CC(=O)Nc1ccc2[nH]c(=O)c3ccccc3c2c1
# Method in brief: as §1
# rosiglitazone = compound: CN(CCOC1=CC=C(C=C1)C[C@H]2C(=O)NC(=O)S2)C3=CC=CC=N3 (racemic) [rosiglitazone]
# Method in brief: as §1
# [6] = compound: CN1C2=C(C3=C1C(=O)N(N=C3)CC4=CC(=CC=C4)N)SC(=C2)S(=O)C
# Method in brief: as §1
# [7] = compound: CN1CCC(CNc2ccc3ncc(-c4cccc(OC(F)(F)F)c4)n3n2)CC1
# Method in brief: as §1
# UniProt Q92947, sequence (Q92947 whole entry, looked up): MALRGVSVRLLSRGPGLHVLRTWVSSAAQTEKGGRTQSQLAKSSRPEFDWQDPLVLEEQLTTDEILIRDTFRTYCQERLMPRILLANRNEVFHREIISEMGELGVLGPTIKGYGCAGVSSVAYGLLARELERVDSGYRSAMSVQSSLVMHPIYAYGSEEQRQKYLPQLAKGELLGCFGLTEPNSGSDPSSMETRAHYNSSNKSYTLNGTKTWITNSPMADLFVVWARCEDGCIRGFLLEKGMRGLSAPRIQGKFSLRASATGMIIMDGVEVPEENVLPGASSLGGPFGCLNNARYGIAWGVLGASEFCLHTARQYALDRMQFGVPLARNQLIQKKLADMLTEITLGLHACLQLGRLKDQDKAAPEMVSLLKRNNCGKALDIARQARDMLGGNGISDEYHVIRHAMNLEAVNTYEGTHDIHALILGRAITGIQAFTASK
# UniProt Q7Z4H3, sequence (Q7Z4H3 whole entry, looked up): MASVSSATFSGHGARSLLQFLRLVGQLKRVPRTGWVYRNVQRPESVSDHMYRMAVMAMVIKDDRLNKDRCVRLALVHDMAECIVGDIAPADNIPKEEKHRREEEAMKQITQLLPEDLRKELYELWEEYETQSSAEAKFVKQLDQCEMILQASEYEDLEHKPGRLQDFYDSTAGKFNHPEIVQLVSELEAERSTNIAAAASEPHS
# UniProt O00291, sequence (O00291 whole entry, looked up): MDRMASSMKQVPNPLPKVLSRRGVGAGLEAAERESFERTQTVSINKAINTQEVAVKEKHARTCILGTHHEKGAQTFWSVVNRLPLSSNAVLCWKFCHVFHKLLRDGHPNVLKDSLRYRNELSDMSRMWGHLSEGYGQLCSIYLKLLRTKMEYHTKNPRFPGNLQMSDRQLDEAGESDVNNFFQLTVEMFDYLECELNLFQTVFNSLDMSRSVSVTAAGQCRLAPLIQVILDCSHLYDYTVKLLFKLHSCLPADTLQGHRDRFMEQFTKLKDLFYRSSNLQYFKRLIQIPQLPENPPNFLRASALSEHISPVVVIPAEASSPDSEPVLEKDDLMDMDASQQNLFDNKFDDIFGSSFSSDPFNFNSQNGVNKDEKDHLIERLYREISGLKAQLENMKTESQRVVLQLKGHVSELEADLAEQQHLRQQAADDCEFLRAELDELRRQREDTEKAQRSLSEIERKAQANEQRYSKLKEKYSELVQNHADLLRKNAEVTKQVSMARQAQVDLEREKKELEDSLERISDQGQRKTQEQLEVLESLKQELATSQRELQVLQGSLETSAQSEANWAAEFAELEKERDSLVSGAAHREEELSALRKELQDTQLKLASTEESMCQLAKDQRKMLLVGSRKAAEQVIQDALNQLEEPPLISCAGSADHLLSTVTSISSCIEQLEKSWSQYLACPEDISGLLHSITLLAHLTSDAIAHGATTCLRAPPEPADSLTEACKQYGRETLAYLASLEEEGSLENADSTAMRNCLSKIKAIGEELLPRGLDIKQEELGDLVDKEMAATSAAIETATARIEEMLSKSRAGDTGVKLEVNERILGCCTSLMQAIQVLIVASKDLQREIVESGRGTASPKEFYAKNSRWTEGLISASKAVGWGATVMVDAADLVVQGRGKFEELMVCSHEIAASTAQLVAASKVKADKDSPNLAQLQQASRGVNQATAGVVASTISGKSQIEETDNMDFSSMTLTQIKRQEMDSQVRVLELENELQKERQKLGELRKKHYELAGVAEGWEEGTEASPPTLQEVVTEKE
# UniProt Q14527, sequence (Q14527 whole entry, looked up): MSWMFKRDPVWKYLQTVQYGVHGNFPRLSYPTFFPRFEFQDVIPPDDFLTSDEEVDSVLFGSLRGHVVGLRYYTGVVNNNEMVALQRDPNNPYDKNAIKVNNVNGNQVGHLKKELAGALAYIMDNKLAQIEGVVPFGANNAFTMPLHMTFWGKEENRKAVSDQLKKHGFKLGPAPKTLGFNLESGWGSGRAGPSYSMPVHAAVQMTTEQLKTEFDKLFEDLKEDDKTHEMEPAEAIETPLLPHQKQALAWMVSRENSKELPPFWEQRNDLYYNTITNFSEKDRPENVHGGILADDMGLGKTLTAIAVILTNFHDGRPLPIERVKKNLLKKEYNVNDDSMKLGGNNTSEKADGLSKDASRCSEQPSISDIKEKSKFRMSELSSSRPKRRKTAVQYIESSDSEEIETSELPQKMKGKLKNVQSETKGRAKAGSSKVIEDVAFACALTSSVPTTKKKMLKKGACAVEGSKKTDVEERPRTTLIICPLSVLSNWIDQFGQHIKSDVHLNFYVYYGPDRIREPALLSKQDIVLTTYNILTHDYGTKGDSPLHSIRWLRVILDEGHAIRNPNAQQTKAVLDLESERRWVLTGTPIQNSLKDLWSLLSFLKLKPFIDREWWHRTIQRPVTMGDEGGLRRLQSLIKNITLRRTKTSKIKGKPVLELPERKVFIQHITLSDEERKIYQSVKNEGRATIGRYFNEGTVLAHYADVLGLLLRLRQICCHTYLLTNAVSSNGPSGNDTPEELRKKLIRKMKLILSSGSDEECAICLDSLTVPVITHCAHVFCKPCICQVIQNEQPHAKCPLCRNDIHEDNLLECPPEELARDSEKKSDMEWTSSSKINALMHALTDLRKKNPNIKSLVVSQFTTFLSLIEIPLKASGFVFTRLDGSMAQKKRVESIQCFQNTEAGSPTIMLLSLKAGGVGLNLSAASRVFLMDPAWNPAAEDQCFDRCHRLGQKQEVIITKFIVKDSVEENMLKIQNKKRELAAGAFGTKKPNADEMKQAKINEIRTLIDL
# UniProt Q9H0R8, sequence (Q9H0R8 whole entry, looked up): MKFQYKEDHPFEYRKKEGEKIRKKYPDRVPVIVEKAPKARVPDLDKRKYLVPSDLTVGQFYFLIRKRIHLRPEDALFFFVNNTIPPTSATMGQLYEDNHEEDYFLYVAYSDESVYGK
# UniProt Q96LB3, sequence (Q96LB3 whole entry, looked up): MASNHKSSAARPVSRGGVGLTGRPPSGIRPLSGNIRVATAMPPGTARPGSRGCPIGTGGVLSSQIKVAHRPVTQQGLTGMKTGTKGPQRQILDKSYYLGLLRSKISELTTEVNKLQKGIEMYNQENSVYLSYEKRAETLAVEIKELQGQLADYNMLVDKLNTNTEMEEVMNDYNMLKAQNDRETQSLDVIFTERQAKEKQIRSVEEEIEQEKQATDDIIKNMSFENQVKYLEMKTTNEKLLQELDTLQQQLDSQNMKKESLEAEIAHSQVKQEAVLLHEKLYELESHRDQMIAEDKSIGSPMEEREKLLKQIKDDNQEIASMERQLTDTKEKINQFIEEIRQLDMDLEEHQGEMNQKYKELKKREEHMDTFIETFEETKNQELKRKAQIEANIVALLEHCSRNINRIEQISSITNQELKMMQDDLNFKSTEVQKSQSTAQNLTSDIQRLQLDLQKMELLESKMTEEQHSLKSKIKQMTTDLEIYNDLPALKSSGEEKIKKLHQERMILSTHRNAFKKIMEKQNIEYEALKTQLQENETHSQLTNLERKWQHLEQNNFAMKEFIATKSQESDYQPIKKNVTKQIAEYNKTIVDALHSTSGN
# UniProt P52597, sequence (P52597 whole entry, looked up): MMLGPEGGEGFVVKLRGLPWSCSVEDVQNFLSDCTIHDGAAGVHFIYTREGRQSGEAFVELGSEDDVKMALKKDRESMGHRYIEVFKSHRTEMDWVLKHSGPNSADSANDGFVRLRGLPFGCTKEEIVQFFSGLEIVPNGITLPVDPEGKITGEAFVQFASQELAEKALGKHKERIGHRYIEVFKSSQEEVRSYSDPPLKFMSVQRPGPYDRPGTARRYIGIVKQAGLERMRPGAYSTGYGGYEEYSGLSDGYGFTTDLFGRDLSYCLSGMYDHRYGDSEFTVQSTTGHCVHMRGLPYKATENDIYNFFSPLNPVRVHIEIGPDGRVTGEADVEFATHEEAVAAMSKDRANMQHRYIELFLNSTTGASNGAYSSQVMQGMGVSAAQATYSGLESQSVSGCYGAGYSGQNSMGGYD
# UniProt Q9H6D7, sequence (Q9H6D7 whole entry, looked up): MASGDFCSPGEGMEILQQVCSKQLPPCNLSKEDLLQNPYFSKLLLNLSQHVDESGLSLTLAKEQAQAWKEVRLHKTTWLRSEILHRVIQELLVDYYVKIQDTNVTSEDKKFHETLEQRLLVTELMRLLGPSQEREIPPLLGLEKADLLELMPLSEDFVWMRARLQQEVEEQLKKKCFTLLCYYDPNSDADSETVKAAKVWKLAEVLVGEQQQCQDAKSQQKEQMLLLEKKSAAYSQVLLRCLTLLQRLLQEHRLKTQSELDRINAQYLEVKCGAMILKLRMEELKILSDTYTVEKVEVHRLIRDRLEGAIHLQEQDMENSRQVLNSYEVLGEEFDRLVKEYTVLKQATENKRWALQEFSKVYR
# UniProt P63218, sequence (P63218 whole entry, looked up): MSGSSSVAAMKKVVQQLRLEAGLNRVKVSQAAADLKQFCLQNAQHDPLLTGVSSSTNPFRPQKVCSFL
# UniProt P08754, sequence (P08754 whole entry, looked up): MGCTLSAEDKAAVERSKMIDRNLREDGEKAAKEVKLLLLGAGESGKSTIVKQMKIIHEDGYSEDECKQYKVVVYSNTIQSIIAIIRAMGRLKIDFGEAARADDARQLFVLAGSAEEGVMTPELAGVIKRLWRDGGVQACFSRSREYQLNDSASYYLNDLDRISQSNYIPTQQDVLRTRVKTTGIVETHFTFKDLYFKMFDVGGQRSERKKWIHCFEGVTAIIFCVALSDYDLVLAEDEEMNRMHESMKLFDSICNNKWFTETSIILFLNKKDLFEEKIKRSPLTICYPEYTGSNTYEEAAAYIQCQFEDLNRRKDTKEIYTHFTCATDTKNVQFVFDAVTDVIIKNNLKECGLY
# UniProt Q92664, sequence (Q92664 whole entry, looked up): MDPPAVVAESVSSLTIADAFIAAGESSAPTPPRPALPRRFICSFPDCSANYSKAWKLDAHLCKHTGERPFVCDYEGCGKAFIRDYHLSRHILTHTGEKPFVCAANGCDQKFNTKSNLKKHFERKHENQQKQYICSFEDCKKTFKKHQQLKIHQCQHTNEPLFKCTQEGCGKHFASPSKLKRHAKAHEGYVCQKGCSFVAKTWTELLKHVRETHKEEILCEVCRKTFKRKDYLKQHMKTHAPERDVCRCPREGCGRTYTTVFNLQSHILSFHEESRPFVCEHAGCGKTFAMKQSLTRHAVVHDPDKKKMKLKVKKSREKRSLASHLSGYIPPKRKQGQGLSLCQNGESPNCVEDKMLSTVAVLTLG
Target,log2 fold change [1],log2 fold change (volasertib),log2 fold change [2],log2 fold change (epoxomicin),log2 fold change [3],log2 fold change [4],log2 fold change [5],log2 fold change (rosiglitazone),log2 fold change [6],log2 fold change [7]
IFT74 (UniProt Q96LB3),0.125,0.01,-0.319,-0.061,-0.057,0,-0.051,0.031,0.025,-0.05
IFNGR1 (UniProt P15260),0.065,0.15,-0.382,0.021,-0.108,0.1,-0.087,-0.02,0.032,0.127
GTF2E2 (UniProt P29084),-0.11,-0.265 (active),0.105,0.099,-0.036,0.001,0.069,0.017,0.027,-0.103
HIST2H2BF isoform 2 (UniProt Q5QNW6),-0.043,0.153,-0.079,-0.243,0.017,0.231,-0.22,-0.055,0.398,0.084
HIP1 (UniProt O00291),0.027,-0.23,-0.095,0.085,0.005,0.031,-0.045,-0.007,-0.063,-0.148
GLUD1 (UniProt P00367),0.146,0.25,0.034,0.024,0.126,-0.054,0,-0.007,-0.128,0.102
HLTF (UniProt Q14527),-0.063,-0.178,0.017,0.158,-0.025,-0.113,0.056,0.025,-0.009,0.201
FNTA (UniProt P49354),0.123,0.362 (active),0.006,0.019,0.032,-0.074,0.012,0.036,-0.03,0.015
HNRNPF (UniProt P52597),-0.049,-0.587 (active),0.128,0.009,-0.066,-0.027,0.051,0.037,0.052,-0.153
GABARAPL1 isoform 2 (UniProt Q9H0R8),-0.303 (active),-0.186,0.035,-0.029,-0.037,0.007,0.034,0.03,-0.135,-0.187
HRAS (UniProt P01112),-0.014,0.057,-0.028,0.104,0.007,-0.082,-0.125,-0.159,-0.033,0.048
GLUL (UniProt P15104),0.049,0.113,-0.041,0.081,0.045,0.014,-0.032,-0.022,-0.032,0.017
HRC (UniProt P23327),0.01,0.043,-0.014,-0.061,-0.016,-0.023,0.005,-0.008,-0.107,-0.013
GSK3B isoform 2 (UniProt P49841),0.013,-0.027,-0.002,0.058,-0.032,-0.1,-0.001,0.036,-0.004,0.004
FARS2 (UniProt O95363),0.01,-0.172,0.109,-0.034,0.036,-0.052,-0.036,0.086,-0.002,-0.319 (active)
HEATR3 (UniProt Q7Z4Q2),-0.308,-0.36 (active),0.033,0.039,-0.051,0.276,0.058,0.059,0.007,-0.34
H1FX (UniProt Q92522),0.166,0.415,-0.003,-0.201,-0.026,0.041,-0.115,-0.156,0.287,0.129
HDDC2 (UniProt Q7Z4H3),0.008,0.08,0.014,-0.006,0.034,-0.063,0.025,0.035,-0.102,-0.066
GTF3A (UniProt Q92664),-0.128,-0.028,0.074,-0.101,-0.024,-0.263,0.049,0.071,0.016,-0.447 (active)
HAUS4 (UniProt Q9H6D7),-0.138,-0.027,0.123,-0.391,-0.04,0.032,-0.072,0.027,0.246,0.049
GCDH (UniProt Q92947),-0.029,0.039,-0.003,0.024,-0.021,-0.051,0.008,0.013,-0.048,0.072
FOXK1 (UniProt P85037),0.429,-0.017,0.035,0.027,-0.094,0.041,-0.001,-0.077,-0.289,0.456
GOLPH3 (UniProt Q9H4A6),0.029,0.008,0.086,0.084,-0.016,-0.059,-0.001,0.037,-0.075,0.236 (active)
GNAI3 (UniProt P08754),0.089,0.147,-0.011,0.014,0.036,-0.071,-0.012,-0.101,-0.046,0.075
HMGCR isoform 3 (UniProt P04035),-0.007,-0.019,-0.07,0.356 (active),-0.04,0.015,-0.023,-0.006,-0.009,0.272
GNG5 (UniProt P63218),0.105,0.033,-0.117,0.556 (active),0.059,0.004,-0.07,-0.045,-0.014,0.144
GCC2 (UniProt Q8IWJ2),0.094,-0.116,0.053,-0.005,0.038,0.013,0.026,-0.01,0.196,0.031
GLA (UniProt P06280),-0.449 (active),-0.911 (active),0.002,0.026,0.016,0.03,-0.001,-0.07,0.005,-0.535 (active)
HADHB (UniProt P55084),0.082,0.462,0.123,0.05,0.161,-0.223,0.015,-0.039,-0.058,-0.223
GDI1 (UniProt P31150),0.018,0.113,0.025,0.022,-0.031,-0.068,-0.015,0.027,-0.082,0.008
